Measured values reported in PubChem BioAssay (NCATS).
Values joined by “and” are separate entries in the source; they are usually repeats but may differ in a detail not shown here. Equal values may be shown once. Inconclusive results are not listed. Entries that show only a call come without a potency. Active and inactive are the calls of the source. The call rests on the fitted dose curve; in most records, active means well fitted curve in the direction sought with a large enough effect; inconclusive means small, poorly fitted or top-dose-only effect, or another doubt; inactive means no such curve, though single readings can be large; an effect the other way counts as inactive or inconclusive.

test system: Zika virus NS2B-NS3 protease (unlinked); assay: Optimization of GU AMC qHTS for Zika virus inhibitors: Unlinked NS2B-NS3 protease assay (AID 1347151); details: recombinant ZIKV NS2B-NS3 protease, fluorogenic AMC substrate; series mostly up to 52.5 µM; further: nearly all actives have a fitted effect of over 80% in size
How it was run: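 Fluorescence read-out (340 nm ex / 450 nm em) of AMC peptide cleavage, taken immediately and after 15 min at room temperature (~20% conversion). Enzyme was the unlinked NS2B–NS3 complex at 25 nM in Tris pH 8.0 buffer.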
Potency means the concentration at half of the fitted maximal effect.

Q: How did the Potency turn out when Nc1nc(N)c2nc(CNc3ccc(C(=O)NC(CCC(=O)O)C(=O)O)cc3)cnc2n1 (stereo not drawn) was run?
A: 26.7 µM (active)

Q: Which Potency does the source give for CC1CC2C3CCC4=CC(=O)C=C[C@]4(C)[C@@]3(F)[C@@H](O)C[C@]2(C)[C@@]1(O)C(=O)CO (stereo partly drawn) here?
A: inactive

Q: CNS(=O)(=O)CCc1ccc2[nH]cc(C3CCN(C)CC3)c2c1 was tested. Which Potency did it give?
A: inactive

Q: Which Potency does the source give for CC(C)NCC(O)c1ccc(NS(C)(=O)=O)cc1 (stereo not drawn) here?
A: inactive

Q: For Nc1nc(=S)c2[nH]cnc2[nH]1, which Potency is on record?
A: inactive

Q: COc1cc2nc(N3CCCN(C)CC3)nc(NC3CCN(Cc4ccccc4)CC3)c2cc1OC was tested. Which Potency did it give?
A: 21.2 µM (active)

Q: How did the Potency turn out when COC(=O)Nc1nc2ccc(C(=O)c3ccccc3)cc2[nH]1 was run?
A: inactive

Q: CNC(=O)c1cc(Oc2ccc(NC(=O)Nc3ccc(Cl)c(C(F)(F)F)c3)cc2)ccn1 was tested. Which Potency did it give?
A: 9.87 µM (active)

test system: Zika virus NS2B-NS3 protease; assay: Primary screen GU AMC qHTS for Zika virus inhibitors (AID 1347154); details: Zika NS2B-NS3 unlinked protease, AMC fluorogenic substrate; series mostly up to 54.1 µM; further: nearly all actives have a fitted effect of over 70% in size
How it was run: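 Fluorogenic AMC-substrate cleavage by noncovalent NS2B-NS3 protease complex (25 nM, pH 8.0 Tris buffer with Tween 20) followed for 15 minutes at room temperature (~20% conversion). Percent inhibition from ex340/em450 signal change, fitted by 4-parameter Hill equation.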

Q: How did the Potency turn out when COC(=O)Nc1nc2ccc(Sc3ccccc3)cc2[nH]1 was run?
A: inactive

Q: How did the Potency turn out when CCCCOc1ccc(CC(=O)NO)cc1 was run?
A: inactive

Q: Which Potency does the source give for CC(C)(C)C(=O)OCOP(=O)(COCCn1cnc2c(N)ncnc21)OCOC(=O)C(C)(C)C here?
A: inactive

Q: How did the Potency turn out when Cn1nnc2c(C(N)=O)ncn2c1=O was run?
A: inactive

Q: For Nc1nc(N)c2nc(CNc3ccc(C(=O)NC(CCC(=O)O)C(=O)O)cc3)cnc2n1 (stereo not drawn), which Potency is on record?
A: 21.5 µM (active)

Q: Which Potency does the source give for CCOC(=O)c1ccc(C#Cc2ccc3c(c2)C(C)(C)CCS3)nc1 here?
A: 31.6 µM (active) and 21.5 µM (active)

Q: For CN1CCCC(n2nc(Cc3ccc(Cl)cc3)c3ccccc3c2=O)CC1 (stereo not drawn), which Potency is on record?
A: inactive

Q: With N=C(N)c1ccc(OCCCCCOc2ccc(C(=N)N)cc2)cc1 as the molecule, how does the Potency read?
A: inactive

Q: CC1CC2C3CCC4=CC(=O)C=C[C@]4(C)[C@@]3(F)[C@@H](O)C[C@]2(C)[C@@]1(O)C(=O)CO (stereo partly drawn) was tested. Which Potency did it give?
A: inactive

Q: CNS(=O)(=O)CCc1ccc2[nH]cc(C3CCN(C)CC3)c2c1 was tested. Which Potency did it give?
A: inactive

Q: For CO[C@@]12[C@H](COC(N)=O)C3=C(C(=O)C(C)=C(N)C3=O)N1C[C@@H]1N[C@@H]12, which Potency is on record?
A: inactive

Q: With CC(C)(C#N)c1cc(Cn2cncn2)cc(C(C)(C)C#N)c1 as the molecule, how does the Potency read?
A: inactive

Q: With Nc1nc(N)nc(-c2cc(Cl)ccc2Cl)n1 as the molecule, how does the Potency read?
A: inactive

Q: How did the Potency turn out when COC(=O)Nc1nc2ccc(S(=O)c3ccccc3)cc2[nH]1 (stereo not drawn) was run?
A: inactive

Q: CC(C)NCC(O)c1ccc(NS(C)(=O)=O)cc1 (stereo not drawn) was tested. Which Potency did it give?
A: inactive

Q: With CS(=O)(=O)c1ccc([C@@H](O)[C@@H](CO)NC(=O)C(Cl)Cl)cc1 as the molecule, how does the Potency read?
A: inactive

Q: How did the Potency turn out when Nc1[nH]c(=O)ncc1F was run?
A: inactive

Q: CCC(=O)O[C@]1(C(=O)SCF)[C@H](C)C[C@H]2[C@@H]3C[C@H](F)C4=CC(=O)C=C[C@]4(C)[C@@]3(F)[C@@H](O)C[C@@]21C was tested. Which Potency did it give?
A: inactive

Q: How did the Potency turn out when C[C@@H](CN1CC(=O)NC(=O)C1)N1CC(=O)NC(=O)C1 was run?
A: inactive

Q: CCC(=O)O[C@]1(C(=O)CCl)[C@@H](C)C[C@H]2[C@@H]3CCC4=CC(=O)C=C[C@]4(C)[C@@]3(F)[C@@H](O)C[C@@]21C was tested. Which Potency did it give?
A: inactive

Q: With C[C@@H]1C[C@H]2[C@@H]3CCC4=CC(=O)C=C[C@]4(C)[C@@]3(Cl)[C@@H](O)C[C@]2(C)[C@@]1(OC(=O)c1ccco1)C(=O)CCl as the molecule, how does the Potency read?
A: inactive

Q: COc1ccc(-c2ccc3cc(C(=O)O)ccc3c2)cc1C12CC3CC(CC(C3)C1)C2 was tested. Which Potency did it give?
A: inactive

Q: Which Potency does the source give for CN(C)c1ccc(C(=C2C=CC(=[N+](C)C)C=C2)c2ccc(N(C)C)cc2)cc1 here?
A: inactive

Q: With COc1cc([C@@H]2c3cc4c(cc3[C@H](O)[C@H]3COC(=O)[C@H]23)OCO4)cc(OC)c1OC as the molecule, how does the Potency read?
A: inactive

Q: How did the Potency turn out when Oc1c(Cl)cc(Cl)c2cccnc12 was run?
A: inactive

Q: With O=C(NCC1CN(c2ccc(N3CCOCC3=O)cc2)C(=O)O1)c1ccc(Cl)s1 (stereo not drawn) as the molecule, how does the Potency read?
A: inactive

Q: With CC(C(=O)O)c1ccc2c(c1)CC(=O)c1ccccc1S2 (stereo not drawn) as the molecule, how does the Potency read?
A: inactive

Q: COc1ccc(C(=O)CC(=O)c2ccc(C(C)(C)C)cc2)cc1 was tested. Which Potency did it give?
A: inactive

Q: COc1cc2c(Nc3ccc(Br)cc3F)ncnc2cc1OCC1CCN(C)CC1 was tested. Which Potency did it give?
A: inactive

Q: COc1nc(N)nc2c1ncn2[C@@H]1O[C@H](CO)[C@@H](O)[C@@H]1O was tested. Which Potency did it give?
A: inactive

Q: Which Potency does the source give for Nc1nc(=S)c2[nH]cnc2[nH]1 here?
A: inactive

Q: COc1cc2nc(N3CCCN(C)CC3)nc(NC3CCN(Cc4ccccc4)CC3)c2cc1OC was tested. Which Potency did it give?
A: 27.1 µM (active)

Q: COC(=O)Nc1nc2ccc(C(=O)c3ccccc3)cc2[nH]1 was tested. Which Potency did it give?
A: inactive

Q: CC(C)C[C@H](NC(=O)[C@H](CCc1ccccc1)NC(=O)CN1CCOCC1)C(=O)N[C@@H](Cc1ccccc1)C(=O)N[C@@H](CC(C)C)C(=O)[C@@]1(C)CO1 was tested. Which Potency did it give?
A: inactive

Q: Which Potency does the source give for CNC(=O)c1cc(Oc2ccc(NC(=O)Nc3ccc(Cl)c(C(F)(F)F)c3)cc2)ccn1 here?
A: inactive

test system: Zika virus NS2B-NS3 protease (unlinked complex); assay: Primary screen GU Rhodamine qHTS for Zika virus inhibitors: Unlinked NS2B-NS3 protease assay (AID 1347159); details: Recombinant ZIKV NS2B-NS3 protease, Rhodamine110 substrate fluorescence; series mostly up to 107 µM; further: nearly all actives have a fitted effect of over 60% in size
How it was run: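 A qHTS format was used, with compound concentrations ranging up to 114 microM. Each compound was preincubated with 25 nM NS2B-NS3 protease, and the substrate was then added at 1.5 microM. Curves were fitted with a 4-parameter Hill model.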

Q: CNS(=O)(=O)CCc1ccc2[nH]cc(C3CCN(C)CC3)c2c1 was tested. Which Potency did it give?
A: inactive

Q: Which Potency does the source give for O=C(NCC1CN(c2ccc(N3CCOCC3=O)cc2)C(=O)O1)c1ccc(Cl)s1 (stereo not drawn) here?
A: inactive

Q: How did the Potency turn out when CC(C(=O)O)c1ccc2c(c1)CC(=O)c1ccccc1S2 (stereo not drawn) was run?
A: inactive

Q: How did the Potency turn out when COc1cc2c(Nc3ccc(Br)cc3F)ncnc2cc1OCC1CCN(C)CC1 was run?
A: inactive

Q: CNC(=O)c1cc(Oc2ccc(NC(=O)Nc3ccc(Cl)c(C(F)(F)F)c3)cc2)ccn1 was tested. Which Potency did it give?
A: 8.91 µM (active)
